The text below walks through data of ChEMBL document CHEMBL3433997, “St. Jude Leishmania screening dataset” (2016).

Common to all, as to type: functional
Experiment [1] addresses Solute carrier family 2, facilitated glucose transporter member 1 (Homo sapiens) (UniProt P11166). The experiment can be described thus: ST_JUDE_LEISH: Cytotoxicity at 2uM final concentration against transgenic Leishmania Mexicana promastigotes LmGLUT1 that are glucose transport deficient and complemented with the human glucose transporter GLUT1. Activity is measured by DNA content using SYBR green in vitro.

Experiment [2] deals with Hexose transporter 1 (Plasmodium falciparum) (UniProt O97467). The experiment can be described thus: ST_JUDE_LEISH: Cytotoxicity at 2uM final concentration against transgenic Leishmania Mexicana promastigotes LmPfHT that are glucose transport deficient and complemented with the Plasmodium falciparum hexose transporter. Activity is measured by DNA content using SYBR green in vitro.

Experiment [3] concerns the target Glucose transporter (Leishmania mexicana) (UniProt O61059). The experiment can be described thus: ST_JUDE_LEISH: Cytotoxicity at 2uM final concentration against transgenic Leishmania Mexicana promastigotes LmGT2 that are glucose transport deficient and complemented with the L. Mexicana glucose transporter 2. Activity is measured by DNA content using SYBR green in vitro.

Usually inhibition stands for the change of the read-out against control, counted positive when it falls.

Chain of Solute carrier family 2, facilitated glucose transporter member 1 (Homo sapiens) (P11166 whole entry): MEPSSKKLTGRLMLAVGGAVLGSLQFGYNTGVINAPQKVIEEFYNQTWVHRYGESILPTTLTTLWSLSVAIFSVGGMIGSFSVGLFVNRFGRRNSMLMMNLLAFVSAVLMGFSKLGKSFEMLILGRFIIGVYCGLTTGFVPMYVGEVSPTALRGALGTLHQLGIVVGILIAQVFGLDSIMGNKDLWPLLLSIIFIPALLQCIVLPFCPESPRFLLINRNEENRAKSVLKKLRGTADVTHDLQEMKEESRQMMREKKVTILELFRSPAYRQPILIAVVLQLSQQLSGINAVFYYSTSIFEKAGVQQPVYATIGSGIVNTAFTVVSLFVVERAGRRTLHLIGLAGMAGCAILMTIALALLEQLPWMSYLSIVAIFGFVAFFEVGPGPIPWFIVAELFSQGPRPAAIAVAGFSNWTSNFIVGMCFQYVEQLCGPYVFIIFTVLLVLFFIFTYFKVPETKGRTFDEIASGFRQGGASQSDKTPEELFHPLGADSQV

As for `Cc1cccc2nc(-c3cccc(-c4cccc(C(=O)NCCN5CCCC5)c4)c3)[nH]c12`, the inhibition in experiment [1] is 1.04%; in experiment [2] it was 1.28%; in experiment [3], -0.38%.
The matching figures for `N#Cc1ccc(-c2ccc(C(=O)NC3CCN(CCN4CCC(c5cn(CCOC6CCCCO6)c6ccccc56)CC4)CC3)cc2)cc1` (stereo not given): 14.4%, 6.81% and 21.2%.
On the same counts, the results for `Cc1noc(C)c1-c1cccc(CNCc2cccc(-c3ccc(-c4nc5cccc(C)c5[nH]4)s3)c2)c1` are 2.85%, 2.47% and 2.66%.
On the same counts, the results for `CN1CCN(CC(=O)Nc2cccc(-c3cccc(-c4nc5cc(F)ccc5[nH]4)c3)c2)CC1` are 0.82%, 1.22% and 3.51%.
`COc1ccc(-c2ccc(NC(=O)c3ccc(Cl)cc3)cc2)cc1CN(C)CCO`: the inhibition in experiment [1] was 4.1%; in experiment [2], 3.45%; in experiment [3] it was -0.68%.
The matching figures for `Oc1ccc(CN2CCC(N3CCN(CCc4ccccc4)CC3)C(O)C2)cc1Cl` (stereo not given): 1.3%, -0.2% and 2.61%.
The matching figures for `Nc1cccc(CNCc2cccc(-c3cccc(-c4nc5cc(C(F)(F)F)ccc5[nH]4)c3)c2)c1`: 1.23%, -0.22% and 1.43%.
On the same counts, the results for `c1ccc2[nH]c(-c3ccc(-c4ccc(CN5CCC(N6CCCCC6)CC5)cc4)s3)nc2c1` are 0.72%, -0.81% and -1.09%.
As to `COc1cc(NC(=O)CCCCCCCCN2CCN(C)CC2)c2ncccc2c1`, the results for the inhibition in experiment [1], in experiment [2] and in experiment [3] were 1.29%, -0.26% and 0.86%, respectively.
On the same counts, the results for `COc1ccccc1CCNc1nc(C)cc(N[C@@H](CC(C)C)C(=O)NCc2cccc(F)c2)n1` are 9.56%, 8.52% and 8.86%.
The matching figures for `O=C(Nc1ccc(Cl)cc1)Nc1cccc(-c2cccc(-c3nc4cc(C(F)(F)F)ccc4[nH]3)c2)c1`: -0.58%, -0.83% and -2.27%.
On the same counts, the results for `Cc1ccc(Oc2ncccc2C(=O)Nc2cccc3cccnc23)c(C)c1` are -2.47%, -0.84% and -1.45%.
For `NC(=O)COc1c(C2CCN(CCCCNC(=O)c3ccc(-c4ccc(Cl)cc4)c(O)c3)CC2)ccc2c1CCCC2`, the inhibition was -0.69% in experiment [1], 2.57% in experiment [2] and 2.53% in experiment [3].
For `Cc1ccccc1C1CCN(C2CCC(NC(=O)c3cc4cc(C(C)C)ccc4[nH]3)CC2)CC1` (stereo not given), the inhibition in experiment [1] amounted to 1.91%; in experiment [2], 2.91%; in experiment [3] it was 1.43%.
On the same counts, the results for `Cc1c(CCNC(=O)CCCN2CC(C)CC(C)C2)c2ccccc2n1C` (stereo not given) are 1.14%, 3.38% and 3.01%.
On the same counts, the results for `COCCOCCOCCn1ccc2c3c(N)nc(N)nc3ccc21` are 4.65%, 1.94% and 2.29%.
The matching figures for `O=C1COc2ccc(S(=O)(=O)N3CCC[C@@H]3CCN3CCC(c4c[nH]c5cnccc45)CC3)cc2N1`: 0.76%, 0.68% and 2.12%.
On to `CN(C)CCCOc1ccc(CCCCc2ccc(Cl)cc2C(=O)c2ccccc2)cc1`, for which the figures for the inhibition in experiment [1], in experiment [2] and in experiment [3] were 13.3%, 10.2% and 7.71%, respectively.
As to `Cc1cc(-c2cccc3c(NC(=O)N4CCc5cc6nccc(N7CCN8CCC[C@H]8C7)c6cc54)cccc23)cc(C)n1`, the values for the inhibition in experiment [1], in experiment [2] and in experiment [3] were 4.48%, 2.56% and 1.59%, respectively.
On the same counts, the results for `CN(C)CCN(C)Cc1nc(-c2ccc3c(Nc4ccc(Oc5ccccc5)cc4)ccnc3c2)cs1` are 2.99%, 3.38% and 2.65%.
On the same counts, the results for `COCCN(C(=O)Cc1cccs1)C(C(=O)NCc1ccc(OC)cc1)c1ccc(C(C)C)cc1` (stereo not given) are 2.96%, -3.02% and -0.76%.
On the same counts, the results for `CC(C)(C)c1ccc(CN2CCCCC(NC(=O)c3cc(-c4ccccc4Cl)cs3)C2)cc1` (stereo not given) are 2.83%, 3.91% and 1%.
Take `O=C(NC1CCCc2ccccc21)[C@@H]1CCCN1C(=O)c1ccc(O)c(-c2cccc([N+](=O)[O-])c2)c1` (stereo not given in full): the inhibition in experiment [1] was determined as 2.69%; in experiment [2] it was 1.92%; in experiment [3], 2.82%.
On the same counts, the results for `O=c1cc(NCCCNCc2ccc(C(F)(F)F)c(F)c2)[nH]c2ccccc12` are 0.24%, 0.58% and -0.68%.
The matching figures for `O=C(Nc1nc(-c2ccccn2)cs1)c1ccc(Br)s1`: -1.89%, 4.54% and 0.61%.
The matching figures for `Nc1cc(/C=C/c2ccc([N+](=O)[O-])o2)nc2ccccc12`: 104%, 104% and 101%.
On to `O=C(c1cccc(-c2cccc(-c3nc4cc(F)ccc4[nH]3)c2)c1)N1CCCCC1CN1CCC(O)C1` (stereo not given), for which the results for the inhibition in experiment [1], in experiment [2] and in experiment [3] were 0.52%, -0.32% and 0.51%, respectively.
In the case of `CS(=O)(=O)c1ccc(OCCCN(Cc2ccccc2C(F)(F)F)c2ccc(C#N)c(C(F)(F)F)c2)cc1`, the inhibition in experiment [1] was 1.51%; in experiment [2], 3.33%; in experiment [3] it was 0.65%.
The matching figures for `O=C(/C=C/c1ccc(Cl)c(Cl)c1)NCCCCCN1CCC(CCNC(=O)/C=C/c2cc(C(F)(F)F)ccc2F)CC1`: -4.09%, -2.42% and 2.28%.
On the same counts, the results for `Cc1cc(N(C)C)nc(Nc2ccc(NC(=O)Nc3ccccc3)cc2)n1` are 2.43%, 3.74% and 4.26%.
The matching figures for `CC(C)[C@H](NCC(=O)c1ccccc1)C(=O)O`: -0.14%, 0.65% and -0.17%.
On to `O=C(CSc1nc(-c2ccccc2Cl)ns1)Nc1cccc(Cl)c1`, for which the inhibition in experiment [1] is 1.59%; in experiment [2], 1.79%; in experiment [3], 0.35%.
On the same counts, the results for `O=C(Nc1ccc(C(F)(F)F)cc1)c1ccc(S(=O)(=O)NC2CCN(CC3CCCCC3)C2)cc1` (stereo not given) are -3%, 1.05% and -3.85%.
As to `Brc1cc2c(cc1C=NNc1nc(=Nc3ccccc3)[nH]c(=Nc3ccccc3)[nH]1)OCO2`, the inhibition in experiment [1] is 3.97%; in experiment [2] it was 3.42%; in experiment [3], -2.12%.
The matching figures for `CC(C)(C)c1ccc(NC(=O)c2cccc(CN3CCCN(Cc4cccc(Cl)c4)CC3)c2)cc1`: 5.32%, 4.37% and 2.14%.
